Assay results taken from PMC13494018.
A number with no mark means an inactive call. The rule behind the calls is not given here.

Target: VTCN1, Q7Z7D3
Sequence (Q7Z7D3 whole entry): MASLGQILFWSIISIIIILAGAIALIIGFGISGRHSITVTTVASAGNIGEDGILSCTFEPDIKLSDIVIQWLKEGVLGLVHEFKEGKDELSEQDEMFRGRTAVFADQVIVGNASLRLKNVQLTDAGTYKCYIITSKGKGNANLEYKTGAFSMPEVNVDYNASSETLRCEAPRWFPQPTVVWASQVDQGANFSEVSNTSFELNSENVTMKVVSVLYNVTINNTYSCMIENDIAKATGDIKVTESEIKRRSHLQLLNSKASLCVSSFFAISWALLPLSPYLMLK

B1: design_376_bf9d4634-8475-4fdb-a175-1db49a23bdcd_1567_dldesign_0_cycle1_af2pred (protein)
chain: SAEEEIKKKAKELEKAGAAALFELADASKEEAPKYAAKIDKAIADLKALGKAATPELGKELFAKADKLQATRDRIMEDIES
- binding in a display sort: not found

B2: design_376_bf9d4634-8475-4fdb-a175-1db49a23bdcd_1330_dldesign_0_cycle1_af2pred (protein)
chain: AVEEKLKEYTKKAEEYIEKLEKLDPEKAKELRKELEEAKKLTPEEALKKVKEIAAKASEAYYQAKAEEDAKK
- binding in a display sort: not found

B3: design_376_bf9d4634-8475-4fdb-a175-1db49a23bdcd_1727_dldesign_0_cycle1_af2pred (protein)
chain: STEEAIKKALEMAEKIAKATPETGAEATKIRDELLEYIAEFAEKGTVEGTKAVAEALREQAEKASPEAAKSLRAAARFAEALAKAKA
- binding in a display sort: not found

B4: design_376_bf9d4634-8475-4fdb-a175-1db49a23bdcd_2272_dldesign_0_cycle1_af2pred (protein)
chain: AEEYLKEAKKYLEEAKKVAEKNPKAKPAYERGKKKYEEYLKKAKETGDYEEYAKKAYIAADQALEHAEFIAK
- binding in a display sort: not found

B5: design_376_bf9d4634-8475-4fdb-a175-1db49a23bdcd_2406_dldesign_0_cycle1_af2pred (protein)
chain: HMEELEKLLKEAEKAAKEAAEAYKKDPAEGKKWASKARDLSIEAISLDPSAYEKAKEIAEKVAEVDPEAGKKIKAILERTYEALKRA
- binding in a display sort: not found

B6: design_376_bf9d4634-8475-4fdb-a175-1db49a23bdcd_2251_dldesign_0_cycle1_af2pred (protein)
chain: GAASAAEEAKGHAIAAEAYALSGKKKEEALEDAKKAGEYAKKATPEYQAAVKKLFEKKVERVKAKPESAETAEKMKALFEEVVA
- binding in a display sort: not found

B7: design_376_bf9d4634-8475-4fdb-a175-1db49a23bdcd_2363_dldesign_0_cycle1_af2pred (protein)
chain: AEEEAKQKELIKEMARHIQEAREYRNAAEKLPEKKEEYVKKALEHVEKALEAAEELIKNPKYKEYGEKGKKRAEEVRKKIEEVK
- binding in a display sort: not found

B8: design_376_bf9d4634-8475-4fdb-a175-1db49a23bdcd_2064_dldesign_0_cycle1_af2pred (protein)
chain: SEKEEIIKRAKEVAERARKVAAEAKEIGPAALPVLNKATEARALANAARDLAEAGGNLEVAKEVLKEAEELLKKAEEELKKLKKE
- binding in a display sort: not found

B9: design_376_bf9d4634-8475-4fdb-a175-1db49a23bdcd_2226_dldesign_0_cycle1_af2pred (protein)
chain: KYKEEAKKKTEEELEKAAKAVSKENAPKVEKVKKEALKALEEDFSKAAEIIRNFAKEEKENHDVVKKYAAKASEALYEARAAKEVEER
- binding in a display sort: not found

B10: design_376_bf9d4634-8475-4fdb-a175-1db49a23bdcd_1228_dldesign_0_cycle1_af2pred (protein)
chain: DAALKALATKLQEEGLAWADKAYEAMQIIDPKEAPKVASDILRDFARANKLYAEDPAKGAAALAAARAKVEAIVALAKKVS
- binding in a display sort: not found

B11: design_596_3e5f537c-0703-45f0-993f-ff416531349a_73_dldesign_0_cycle1_af2pred (protein)
chain: AEKEKEAQKLLEEMVEYGEKKAKEAEKLNPKAGERIRRARERYEKYAKDPEKAKQYVEALKEYADHVVEAAKK
- binding in a display sort: not found

B12: design_596_3e5f537c-0703-45f0-993f-ff416531349a_8_dldesign_0_cycle1_af2pred (protein)
chain: EEEEREKVIKKAKEVLDRNGKKALEYAKIVPEVAPEVEKTIKESRAEIEKAAGLSLEEAQKAAAAAVHKVQELRAEAYFLAEKKK
- binding in a display sort: not found

B13: design_376_bf9d4634-8475-4fdb-a175-1db49a23bdcd_2125_dldesign_0_cycle1_af2pred (protein)
chain: SPYQKKLEEEAEEIIARARKLAEEAREAAKKAGPKIKSLADEAISYAAIARSLARDGVKYGEKYLELAKEELAKAEELAKEAVKLAKE
- binding in a display sort: not found

B14: design_376_bf9d4634-8475-4fdb-a175-1db49a23bdcd_2229_dldesign_0_cycle1_af2pred (protein)
chain: MAEKIKKAITEAREKYADARGYAYAAKKDPKFLPEAVKAADAAAAAWEALAKLDPANKAIYDANAAKAKAIGDAAKAAL
- binding in a display sort: not found

B15: design_596_3e5f537c-0703-45f0-993f-ff416531349a_466_dldesign_0_cycle1_af2pred (protein)
chain: EEERTKLIKEASDLRREAIALLREAGKAADPATAGAAVFAIPDLEAFTAAAAAAAKAYPELAATWEAAAAKATASHAAVEKAEKL
- binding in a display sort: not found

B16: design_596_3e5f537c-0703-45f0-993f-ff416531349a_338_dldesign_0_cycle1_af2pred (protein)
chain: GSMEEKKKKEVEEAEKEAEKILEKAKKEAEKAAKKSPAQAVEVALEALSELKYLGSKYPEKAEEFEKRGRELVEEYKKKAE
- binding in a display sort: not found

B17: design_376_bf9d4634-8475-4fdb-a175-1db49a23bdcd_1797_dldesign_0_cycle1_af2pred (protein)
chain: AADEAKAKAKAALDAAAAAAAKVDPKKAPEVKARAAKAKATLDKLYADFKDDPEIATEVANIFLKGAEALLKEIKAA
- binding in a display sort: not found

B18: design_376_bf9d4634-8475-4fdb-a175-1db49a23bdcd_800_dldesign_0_cycle1_af2pred (protein)
chain: AKAELEKLKKEAAKHRQEMYFYGKASAKLGPKYKAEYEEHYAKALEAAKKIKELDPEEGKKYEEIVLKTKKRLEKEL
- binding in a display sort: not found

B19: design_376_bf9d4634-8475-4fdb-a175-1db49a23bdcd_1020_dldesign_0_cycle1_af2pred (protein)
chain: MGKKIHDVVKKAAEEARKAAEKAGADGELVRKAAYTAGWYYIAGDEEEAKKIVELAKKAEPKFAKTVEELMKKALEAAKKALEE
- binding in a display sort: not found

B20: design_376_bf9d4634-8475-4fdb-a175-1db49a23bdcd_2333_dldesign_0_cycle1_af2pred (protein)
chain: SEIAEKLAEWAEKAKASTREEAKAILDELLADEETKEYAELALEIVKDIAGEDAPAEAIGLALRIASDAAEA
- binding in a display sort: not found

B21: design_376_bf9d4634-8475-4fdb-a175-1db49a23bdcd_1192_dldesign_0_cycle1_af2pred (protein)
chain: GTEKTKKISDHLRKAVSAAKKAVAIAKKAGIGEEMQKTFSELRDAVVDGDLEKAKEYAKKLLELGKKVPEAYEYAKEAAEEALKAVE
- binding in a display sort: not found

B22: design_376_bf9d4634-8475-4fdb-a175-1db49a23bdcd_2270_dldesign_0_cycle1_af2pred (protein)
chain: SMAREKARKESEELRELVKKAREIAKEAKEKAKEKGPEAQKIAKEAAKEAAKAVWYFPDKEKSEKALQKAEELLKEI
- binding in a display sort: not found

B23: design_596_3e5f537c-0703-45f0-993f-ff416531349a_232_dldesign_0_cycle1_af2pred (protein)
chain: LKAEAAEKSAEARELIAEAETLAKNIKNLSKEEAKEALKVAEEALKKAKEAAKLMAKVGEEELGKKLLERAKKAYKETKEAVKKKLK
- binding in a display sort: not found

B24: design_376_bf9d4634-8475-4fdb-a175-1db49a23bdcd_869_dldesign_0_cycle1_af2pred (protein)
chain: REAALAAGAARLEAALAASPAAPAAAAALRAALEAGADAADVILAVQDVLAEAGAAKEDLSAAAKAAAEAVRLYS
- binding in a display sort: not found

B25: design_376_bf9d4634-8475-4fdb-a175-1db49a23bdcd_1954_dldesign_0_cycle1_af2pred (protein)
chain: MTAEEAIKKIEEAAEKASKELKEIGKKNPAVAAYAKAASERVKRRAKRAIKEIKEKGLTGVQAEGLAEAASYFAEDQAENAKKKAEEA
- binding in a display sort: not found

B26: design_596_3e5f537c-0703-45f0-993f-ff416531349a_46_dldesign_0_cycle1_af2pred (protein)
chain: KYKELLKKAKELYEKAIAAAGDPAKAAAELKKANAAFTDALAEARAESKENFKKVRKEYGELKAKYEAAKAAA
- binding in a display sort: not found

B27: design_376_bf9d4634-8475-4fdb-a175-1db49a23bdcd_1294_dldesign_0_cycle1_af2pred (protein)
chain: SVKENTKEAAKKLEEKYGAEFAKIGPEYAAKMAAAAKEAAKKPTSADAIILMRDAYDELKKEADAALAAA
- binding in a display sort: not found

B28: design_376_bf9d4634-8475-4fdb-a175-1db49a23bdcd_1182_dldesign_0_cycle1_af2pred (protein)
chain: EEEEKQKVKEEAAKNVEEAVEAAGELIAKHPELREKAYKLRKEAIRLSQEAGKAAEKDLEEGKKYLEESKEKVKEIKKLAEE
- binding in a display sort: not found

B29: design_376_bf9d4634-8475-4fdb-a175-1db49a23bdcd_2428_dldesign_0_cycle1_af2pred (protein)
chain: MEEAIKKLKEIAKKLKELSKEAEKLAKEYPKVKNEALKVSGYAETAADQAESALKNKEKAAEAAKWAEKRLEKVEKDLKEVKKKAK
- binding in a display sort: not found

B30: design_376_bf9d4634-8475-4fdb-a175-1db49a23bdcd_1609_dldesign_0_cycle1_af2pred (protein)
chain: AKEEARELAEKAYEAAKSTSEDLREDVEKDGIGPKAVKSISDNMIEWIEKVHEEVKVDEEAHKIAEEAIKYAKEEGEKNIELAKKR
- binding in a display sort: not found

B31: design_376_bf9d4634-8475-4fdb-a175-1db49a23bdcd_2407_dldesign_0_cycle1_af2pred (protein)
chain: MEEEEKKKKEEAKKLAKELGNLLIEAFDADVEDEEKGEEKLKEAKKLAKELKKLDPELGKKAEKRIKRFEESMKIAKELKEK
- binding in a display sort: not found

B32: design_376_bf9d4634-8475-4fdb-a175-1db49a23bdcd_1125_dldesign_0_cycle1_af2pred (protein)
chain: VEEAAKKAKEKVKEVAEKATKEAPETADIAKALAENAEKKIDELAKKGAPKEALEKAAEKAIKTIKAVKKSALELK
- binding in a display sort: not found

B33: design_376_bf9d4634-8475-4fdb-a175-1db49a23bdcd_1019_dldesign_0_cycle1_af2pred (protein)
chain: ILKEFAKLVSEAIKKATKADGLNGADIVWKEAEKSFKEVKEALKKGEEEAKKALEKAKERLEKAVEEAKKRGEA
- binding in a display sort: not found

B34: design_376_bf9d4634-8475-4fdb-a175-1db49a23bdcd_888_dldesign_0_cycle1_af2pred (protein)
chain: GVVEKAKKISEAVRAEHKAKATTKLAKADPSQAAAAKAAAEEAKKAAEKAEEADKETAKAAKAAGKEAEAAAKA
- binding in a display sort: not found

B35: design_376_bf9d4634-8475-4fdb-a175-1db49a23bdcd_1553_dldesign_0_cycle1_af2pred (protein)
chain: HEEAEKAIEKAKEYFKELVKELEKLDPKAGAKMKELAEKGKKVLERMKEYSPEDVKETAESIMKGAEKEFEKLKKEAEA
- binding in a display sort: not found

B36: design_376_bf9d4634-8475-4fdb-a175-1db49a23bdcd_1417_dldesign_0_cycle1_af2pred (protein)
chain: MEEDEKKVEEVKKRGKEVAEKAKKSTPEEAEELRKEFTRYAAEVGGKASPEARNKIQEIRAEANGEIALAIIKKK
- binding in a display sort: not found

B37: design_376_bf9d4634-8475-4fdb-a175-1db49a23bdcd_1821_dldesign_0_cycle1_af2pred (protein)
chain: SNVKEANKKIDEATKLLVDARKAVYEKGKAAGPEVAAGAQKIIAGAVRGDVAPALADTPEVAALAKQMQAALDKAEKLENEAVKLLS
- binding in a display sort: not found

B38: design_376_bf9d4634-8475-4fdb-a175-1db49a23bdcd_2298_dldesign_0_cycle1_af2pred (protein)
chain: GLEEKAKKAVEKAKEYLKKAKAAMEKGDYKSALAYAEQAIHAATAAIKIAKEDPSLKELEEEAKKILEEAKKLLEEAEKKL
- binding in a display sort: not found
